Assay results published in PubChem BioAssay AID1220 (Sanford-Burnham Center for Chemical Genomics, 2008).
Several values for one entry are separate records, joined by “and”; a condition that tells them apart may be missing. Identical values can stand only once. Screen size: about 190,000 compounds; about 1,300 (0.68%) were called active. Rule as the data show it: active = inhibition above about 50%; inactive = the rest. Shown is part of a subset that was picked to be rich in actives.

Each compound was assayed against Mannose-6-phosphate isomerase (Homo sapiens) (UniProt P34949) (assay: MPI inhibition at elevated mannose 6-phosphate – biochemical, fluorescence intensity, high mannose 6-phosphate, primary screen (AID 1220)). Settings: recombinant PMI enzyme, coupled fluorescence intensity; at 20 µM; stronger effect = higher value.
Mannose-6-phosphate isomerase (Homo sapiens), sequence (P34949 whole entry, looked up): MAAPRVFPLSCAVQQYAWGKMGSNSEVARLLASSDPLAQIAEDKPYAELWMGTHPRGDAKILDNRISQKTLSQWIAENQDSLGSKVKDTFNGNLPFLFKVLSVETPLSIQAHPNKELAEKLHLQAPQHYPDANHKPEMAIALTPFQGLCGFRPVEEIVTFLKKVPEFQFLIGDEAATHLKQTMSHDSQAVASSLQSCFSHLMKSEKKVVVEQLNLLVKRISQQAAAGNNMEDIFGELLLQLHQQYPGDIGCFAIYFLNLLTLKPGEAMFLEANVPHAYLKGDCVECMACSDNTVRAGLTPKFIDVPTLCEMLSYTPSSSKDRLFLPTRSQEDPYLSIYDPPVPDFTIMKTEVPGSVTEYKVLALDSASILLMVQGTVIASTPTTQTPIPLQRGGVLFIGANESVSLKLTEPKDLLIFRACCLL
In the case of CCCCOC(=O)c1ccc(NC(=S)NC(=O)c2c(Cl)cnn2CC)cc1, the inhibition is reported as 17.1% (inactive). With CCCn1c(CCc2ccccc2)n[nH]c1=S the inhibition was 2.6% (inactive). CC1(C)Cc2c(sc3nc(-c4cc5ccccc5o4)n(N)c(=O)c23)CO1 was tested, and the inhibition was 7% (inactive). O=C1OC(Nc2ccc(Br)cc2F)c2ccccc21 (centres undefined) was tested, and the inhibition was -12.4% (inactive). In the case of Cc1ccc(Oc2nc(-c3cccnc3)nc3ccccc23)c([N+](=O)[O-])n1, the inhibition is reported as 8.5% (inactive). With O=C1c2ccccc2C(Nc2ccc3c(c2)OCO3)N1Cc1ccco1 (centres undefined) the inhibition was 57.7% (active). In the case of O=C(CSc1nnc(C2CC2)n1Cc1ccccc1)N1CCN(S(=O)(=O)c2ccccc2)CC1, the inhibition is reported as -3.7% (inactive). In the case of COCCNC(=O)CN1CCN(Cc2cccc(Cl)c2)C1=O, the inhibition is reported as 10.3% (inactive). With COc1ccc(OC)c(NC(=S)NCC(c2cccnc2)N2CCOCC2)c1 (centres undefined) the inhibition was 2.4% (inactive). In the case of Cc1ccc(C(=O)NNc2cc(N3CCCC3)nc(N3CCCC3)n2)cc1, the inhibition is reported as 51.4% (active). For CCOc1ccc(N=C(C)c2ccccc2O)cc1, the inhibition was 55.9% (active). With COCCNC(=O)Cn1c(=O)n(CCCCCC(=O)NCc2ccc3c(c2)OCO3)c(=O)c2sccc21 the inhibition was -13.4% (inactive). With CCC(=O)c1ccc(N2CCN(C(=O)c3ccc(Br)cc3)CC2)c(F)c1 the inhibition was 9.1% (inactive). With Cc1cc(O)ccc1N=Cc1c(C(F)(F)F)[nH][nH]c1=O the inhibition was 62.2% (active). With COc1ccc(CC(=O)Nc2ccccc2N2CCOCC2)cc1OC the inhibition was -2.2% (inactive). For COC(=O)CP(=O)(c1ccccc1)c1ccccc1, the inhibition was -5.8% (inactive). For CCOc1ccc2oc(C(=O)NC3CCN(Cc4ccccc4)CC3)c(C)c2c1, the inhibition was -4.4% (inactive). For Cc1cccc(NC(=O)Cn2nnc(-c3ccc(CN4CCCC4)cc3)n2)c1C, the inhibition was 0.5% (inactive). In the case of O=C(NCCN1CCOCC1)c1cc2cc(Br)ccc2oc1=O, the inhibition is reported as 9.2% (inactive). With COCCn1c(=O)[nH]c2cc(C(=O)NCCCN3CCN(c4ccc(F)cc4)CC3)ccc2c1=O the inhibition was -12.2% (inactive). In the case of CC(C)CC[n+]1ccn(C2=C([O-])c3ccccc3C(=O)/C2=N\S(=O)(=O)c2ccccc2)c1, the inhibition is reported as 47% (inactive). COc1ccc2[nH]c(=O)c(CN(C(=O)C3CCCO3)c3ccc(C)cc3)cc2c1 (centres undefined) was tested, and the inhibition was 50% (active). CCCCc1nnc(NC(=O)C2CCCO2)s1 (centres undefined) was tested, and the inhibition was 4.7% (inactive). With CN1/C(=N\O)c2cccc3cccc1c23 the inhibition was 42.5% (inactive). In the case of CCC(C)C(=O)Nc1ncc2c(n1)CC(c1cccs1)CC2=O (centres undefined), the inhibition is reported as -1.8% (inactive). In the case of COc1ccc2ccccc2c1C(=O)/C=C\c1ccoc1, the inhibition is reported as 50% (active). COc1cccc(NC(=O)CSCC(=O)O)c1 was tested, and the inhibition was 8.3% (inactive). For CCc1nn(C(C)C(=O)Nc2cccc(C)c2C)c(=O)c2cc3occc3n12 (centres undefined), the inhibition was 6.9% (inactive). With COC(=O)C1=C2SC(C)C(=O)N2C(N)=C(C#N)C1c1ccc(OC)c(OC)c1 (centres undefined) the inhibition was 51.3% (active). In the case of CCN1CCN(c2cc(C)c3cc(NC(=S)N4CCOCC4)ccc3n2)CC1, the inhibition is reported as 13.3% (inactive). For CC(C)(C=O)C1=CC(=O)c2ccccc2C1=O, the inhibition was 12.2% (inactive). For O=c1c2ccccc2sn1-c1ccccc1, the inhibition was 62.8% (active). In the case of COc1ccc(-c2nnc3ccc(SCC(=O)N4CCOCC4)nn23)cc1, the inhibition is reported as -2.8% (inactive). CC1CCN(c2ccccc2N)CC1 was tested, and the inhibition was 2% (inactive). In the case of Nc1nc(-c2ccco2)nc(N2CCCCC2)n1, the inhibition is reported as 2.4% (inactive). COc1cc(C(c2oc(CO)cc(=O)c2O)c2oc(CO)cc(=O)c2O)cc(OC)c1OC was tested, and the inhibition was -11.4% (inactive). With CC(/C=N\NC(=O)CN1CCN(Cc2ccccc2)CC1)=C\c1ccco1 the inhibition was 9.7% (inactive). For Cc1cc(=O)n2ccccc2c1C#N, the inhibition was 3.5% (inactive). For CCOc1cc(/C=C2/N=C(C)C(C(=O)OC)=C2O)ccc1O, the inhibition was 31.3% (inactive). For CC(/C=N/NC(=O)c1cc(-c2ccc(Cl)cc2)nc2ccccc12)=C\c1ccco1, the inhibition was 11.8% (inactive). With COc1cc(OC)c(/C=N/NC(=O)c2ccncc2)cc1Br the inhibition was -19.4% (inactive). With COc1cccc(CNCc2cccnc2)c1OCc1ccccc1 the inhibition was -2% (inactive). With Cc1ccc(C(=O)N/N=C/c2ccc(N3CCOCC3)cc2)c(C)c1 the inhibition was -8% (inactive). C=CCn1c(O)c(CN2CCN(Cc3ccccc3)CC2)c(C)c(C#N)c1=O was tested, and the inhibition was 15.6% (inactive). COC(=O)c1cn(CC(=O)NC2CCCCCC2)c2ccccc12 was tested, and the inhibition was 4.4% (inactive). For Cc1ccc(C2NC(=O)c3c(sc(C)c3C)N2)c(O)c1 (centres undefined), the inhibition was -21.9% (inactive). In the case of Cc1ccc(Nc2c([N+](=O)[O-])ccc3c2=NC2(CCCCC2)N=3)cc1, the inhibition is reported as 50.8% (active). With O=C(O)CNC(=O)CC1S/C(=N/N=C2/NC(=O)CS2)NC1=O (centres undefined) the inhibition was 29.5% (inactive). For Cc1[nH]c(=O)c(C#N)cc1-c1ccccc1, the inhibition was 10.3% (inactive). CC1(C)Oc2cc(N)c([N+](=O)[O-])cc2O1 was tested, and the inhibition was 28.1% (inactive). In the case of Cc1ccc(C(=O)NNC(=O)c2cccc(S(=O)(=O)N3CCN(c4ccccc4)CC3)c2)cc1, the inhibition is reported as 5.6% (inactive). CCOC(=O)c1nn(-c2ccc(C)c(C)c2)cc1O was tested, and the inhibition was 12.2% (inactive). With CCOc1cc(N2CCOCC2)c(OCC)cc1NC(=O)CSc1n[nH]c(N)n1 the inhibition was 37.1% (inactive). With O=c1c(-c2nnc(SCc3ccc(Cl)cc3Cl)o2)cccn1Cc1ccccc1 the inhibition was 7.2% (inactive). For O=C(O)C1=C[C@@H](c2ccc3c(c2)OCO3)C[C@@H](OCc2ccc(CO)cc2)O1, the inhibition was 4.3% (inactive). COc1cc2c(C#N)c(N3CCOCC3)nc(N)c2c(N)n1 was tested, and the inhibition was 22% (inactive). CN1C(=O)c2cccc3c(Cl)ccc(c23)C1=O was tested, and the inhibition was -5.2% (inactive). In the case of Brc1ccc(-c2nc(-c3ccccn3)no2)o1, the inhibition is reported as -1.3% (inactive). CC(C)OC(=O)c1cc2ccccc2[nH]1 was tested, and the inhibition was 7.4% (inactive). In the case of Cc1cc(NC(=O)c2c(F)cccc2F)n(-c2nc3ccccc3[nH]2)n1, the inhibition is reported as 3% (inactive). In the case of Cc1ccc(OCC(=O)c2ccc(Cl)s2)c([N+](=O)[O-])n1, the inhibition is reported as 55.6% (active). In the case of COc1ccc(-c2nc(S(=O)(=O)c3ccccc3)c(N3CCOCC3)o2)cc1, the inhibition is reported as 3.3% (inactive). With COc1cc(CN2CCC(C(=O)N3CCN(c4ccccc4F)CC3)CC2)cc(OC)c1O the inhibition was 53.7% (active). For COc1ccc(CNCC(O)(c2ccc(Cl)cc2)c2ccc(Cl)cc2)cc1OC, the inhibition was 55.1% (active). For CCNC(=S)Nc1ccc(S(=O)(=O)Nc2cc(C)nc(C)n2)cc1, the inhibition was -7.6% (inactive). For Cc1ccc(C2C(C#N)=C(N)SC(N)=C2C#N)o1, the inhibition was -7.3% (inactive). CC1=CC(=O)C=C(C)C1=NOC(=O)c1cccc([N+](=O)[O-])c1 was tested, and the inhibition was -3% (inactive). For COc1ccccc1N1CCN(C(=O)c2ccc3c(Cl)c4c(nc3c2)CCCC4)CC1, the inhibition was 14.1% (inactive). In the case of Cc1ccc(Nc2ncnc3sc(C)c(C)c23)cc1, the inhibition is reported as 12.1% (inactive). In the case of Cc1cccc(/N=C/c2c(O)ccc3oc4c(c23)CCCC4)n1, the inhibition is reported as 13.6% (inactive). CCN(CC)c1ccc(/C=N/Nc2ccccc2)c(O)c1 was tested, and the inhibition was -21.9% (inactive). In the case of CC(C)CNC(=S)N(Cc1ccco1)Cc1cc2cc3c(cc2[nH]c1=O)OCCO3, the inhibition is reported as 12.4% (inactive). For COc1cc(-c2nnc(COC(=O)c3cc(C)nc4ccc(C)cc34)o2)cc(OC)c1OC, the inhibition was 13% (inactive). In the case of CCCN1C(=O)/C(=C/C=C2\N(CC)c3ccccc3C2(C)C)SC1=S, the inhibition is reported as 10.7% (inactive). With NC(=O)C1=C[C@H](c2ccc(Br)cc2)C[C@H](OCc2ccc(CO)cc2)O1 the inhibition was 51% (active). With Cc1ccc(N2C(=O)C(O)(C(F)(F)F)C3=C2CC(C)(C)CC3=O)cc1C (centres undefined) the inhibition was -10% (inactive). In the case of COc1ccccc1-c1coc2cc(OC(=O)/C=C/c3ccccc3)ccc2c1=O, the inhibition is reported as 57.1% (active). In the case of Cc1ccccc1NC(=O)c1c2c(nc3ccccc13)CCC2, the inhibition is reported as -4.6% (inactive). CCN(CC)C(=O)CSc1nc2ccccc2c(=O)n1OC was tested, and the inhibition was 4.5% (inactive). In the case of CCOC(=O)C1=C(C)NC(C)=C(C(=O)OC)C1c1cccc([N+](=O)[O-])c1 (centres undefined), the inhibition is reported as 9.7% (inactive) and -2% (inactive). For COc1cc(CNn2cn[nH]c2=S)cc(Br)c1OCc1ccccc1F, the inhibition was 0.2% (inactive). With Cc1cc2n(n1)SC(Nc1ccccc1)N2 (centres undefined) the inhibition was -0.8% (inactive). In the case of CN1CCN(C2=CC3=CC(=C(C#N)C#N)CCC3CC2)CC1 (centres undefined), the inhibition is reported as 61.8% (active). In the case of O=C(NC1=NCCS1)c1ccccc1OCc1ccc(F)cc1, the inhibition is reported as 1.4% (inactive). With CCNC(=O)/C(=C\C=C\c1ccccc1)NC(=O)c1ccc(Br)o1 the inhibition was -11.4% (inactive). CCN(CC)c1ccc(O)c(C=Nc2ccc(C)c(C)c2)c1 was tested, and the inhibition was 57% (active). For Cc1ccccc1C(=O)Nc1ccc2c(C#N)c3nc4ccccc4nc3n2c1, the inhibition was 6.1% (inactive). C#Cc1ccc([C@@H]2C=C(C(=O)NCc3ccccc3)O[C@H](OCc3ccc(CO)cc3)C2)cc1 was tested, and the inhibition was 50.8% (active). CCN(CC)S(=O)(=O)c1cccc(C(=O)OCC(=O)NC(C)c2ccccc2)c1 (centres undefined) was tested, and the inhibition was -2.8% (inactive). In the case of O=C1N/C(=C\c2ccccc2)C(O)=C1C=NCc1ccccc1, the inhibition is reported as -1.9% (inactive). With COC(=O)c1ccccc1NC1OC(=O)c2ccccc21 (centres undefined) the inhibition was 8.6% (inactive). CCOCC(=O)Nc1nnc(COCC)s1 was tested, and the inhibition was -1.8% (inactive). With CC(Oc1ccccc1F)C(=O)NNC(=O)c1cc2ccccc2o1 (centres undefined) the inhibition was 2.5% (inactive). In the case of CC1Oc2ccccc2C=C1/C=C1/SC(N2CCOCC2)=NC1=O (centres undefined), the inhibition is reported as 26.6% (inactive). In the case of CC1(C)Oc2ccc(C(=O)N3CCCC3)cc2N(CC(=O)NCc2ccccc2)C1=O, the inhibition is reported as -8.2% (inactive). In the case of O=c1c2c3c(sc2nc2n1CCCCC2)C(O)CCC3 (centres undefined), the inhibition is reported as 8.9% (inactive). With OC1CCCN(Cc2cn(Cc3ccccc3)nc2-c2cc3ccccc3o2)C1 (centres undefined) the inhibition was 15.3% (inactive). In the case of Cn1c(Cn2c(=O)sc3ccccc32)nnc1SCC(=O)Nc1ccccc1F, the inhibition is reported as 0.2% (inactive). For Cc1cc(N)n2ncc(-c3ccc(F)cc3)c2n1, the inhibition was 6.9% (inactive). With CCCCn1c(NC(=O)c2ccccc2)c(C#N)c2nc3ccccc3nc21 the inhibition was 54.7% (active). In the case of Cc1ccc(NCc2ccccc2)cc1, the inhibition is reported as 9.2% (inactive). In the case of COc1cc2c(cc1OC)-c1cc3ccc4c(c3c[n+]1CC2)OCO4, the inhibition is reported as 53.6% (active). In the case of CCCc1nc2c(=O)[nH]c3ccccc3c2o1, the inhibition is reported as -0.9% (inactive). With Oc1ccc(CN2CCc3ccccc3C2)c2cccnc12 the inhibition was 47.9% (inactive).
